Source: PubChem (National Center for Advancing Translational Sciences (NCATS))
RECQ1 helicase = qHTS Assay for Inhibitors of RecQ-Like Dna Helicase 1 (RECQ1); RECQ1 DNA unwinding, red fluorescence kinetic read; Potency, µM (titrated, usually from 57.3 µM), without a hit: top-dose activity, negative = inhibition, hits mostly inhibitors; 0.54% of 240,000 active; ATP-dependent DNA helicase Q1 (Homo sapiens), P46063;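 further: potency means the concentration at half of the fitted maximal effect; plate controls were vehicle for no effect and no enzyme for full effect; nearly all actives have a fitted effect of over 30% in size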
Target sequence (P46063 whole entry, looked up): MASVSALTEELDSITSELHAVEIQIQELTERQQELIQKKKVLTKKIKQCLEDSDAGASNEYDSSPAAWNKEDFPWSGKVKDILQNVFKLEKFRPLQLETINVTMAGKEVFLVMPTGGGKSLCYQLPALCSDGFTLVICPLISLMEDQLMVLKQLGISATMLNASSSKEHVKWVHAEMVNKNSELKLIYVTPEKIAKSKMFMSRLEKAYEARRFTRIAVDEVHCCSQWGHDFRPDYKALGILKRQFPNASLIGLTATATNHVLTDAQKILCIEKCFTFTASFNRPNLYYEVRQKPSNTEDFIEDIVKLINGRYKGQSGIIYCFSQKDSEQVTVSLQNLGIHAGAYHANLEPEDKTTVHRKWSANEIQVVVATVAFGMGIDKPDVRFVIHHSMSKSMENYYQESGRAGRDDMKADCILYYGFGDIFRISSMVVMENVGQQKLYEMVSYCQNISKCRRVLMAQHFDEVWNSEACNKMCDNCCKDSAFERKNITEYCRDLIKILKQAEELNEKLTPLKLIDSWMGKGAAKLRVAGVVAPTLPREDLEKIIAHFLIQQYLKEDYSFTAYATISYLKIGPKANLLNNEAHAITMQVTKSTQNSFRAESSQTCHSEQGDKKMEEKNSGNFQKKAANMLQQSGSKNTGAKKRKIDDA
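50 nM RECQ1T1 preincubated 15 min with compound in Tris pH 8.0 buffer with MgCl2, DTT, Tween-20 and 2.5 ug/ml poly(dI-dC); started with 200 nM TAMRA/BHQ-2 forked duplex and 2 mM ATP. Unwinding read as fluorescence (525/598 nm), two reads 2 h apart.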
BLM helicase inh = qHTS Assay for Inhibitors of Bloom's syndrome helicase (BLM). RecQ-like DNA helicase BLM (Homo sapiens), P54132. Potency, µM (series often up to 56.1 µM), for the others: top-dose activity change, negative = inhibition, most hits filed as inhibitors. recombinant BLM DNA unwinding, fluorescence dequenching. 0.2% of 350,000 active;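 further: potency means the concentration at half of the fitted maximal effect; plate controls were vehicle for no effect and no enzyme for full effect; nearly all actives have a fitted effect of over 35% in size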
PI5P4Ka inh = qHTS for Inhibitors of phosphatidylinositol 5-phosphate 4-kinase (PI5P4K); Phosphatidylinositol 5-phosphate 4-kinase type-2 alpha (Homo sapiens), P48426; PI5P4Kalpha enzyme, ADP-Glo luminescence, 60 min; stronger effect = lower value; max response, %; 1.2% of 330,000 active; AID 652105, 2013; active means max response of -50% or lower; inconclusive means between -30% and -50%; inactive means -30% or higher; further: value at the top dose of about 77 µM
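ADP-Glo luminescence end-point read after a 60 min room-temperature kinase reaction of PI5P4Kalpha plus substrate, initiated with ATP at 5 microM final. Buffer: 0.038 M HEPES pH 7.4, EGTA, 0.1% CHAPS, 5% DMSO.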
FEN1 inh = qHTS Assay for the Inhibitors of Human Flap endonuclease 1 (FEN1); Potency, µM (titrated, usually from 114 µM), inactives show at the top dose activity change, negative = inhibition, most hits filed as inhibitors; 0.35% of 390,000 active; AID 588795, 2011; Recombinant FEN1 flap cleavage, fluorescence, 15 min; P39748; further: potency means the concentration at half of the fitted maximal effect; nearly all actives have a fitted effect of over 65% in size
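Quantitative HTS format: each compound was titrated, incubated with 10 nM nuclease for 15 min at room temperature, then challenged with flap substrate at 50 nM final. Signal change over 15 min gave concentration–effect curves.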
APEX1 inh = qHTS Assay for Inhibitors of the Human Apurinic/apyrimidinic Endonuclease 1 (APE1); DNA repair nuclease/redox regulator APEX1 (Homo sapiens), P27695; recombinant APE1, TAMRA/BHQ-2 abasic DNA cleavage fluorescence; Potency, µM (highest dose often 65.8 µM), for inactives: top-dose activity change, negative = inhibition, most hits filed as inhibitors; 0.35% of 350,000 active; AID 2517, 2012;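 further: potency means the concentration at half of the fitted maximal effect; plate controls were vehicle for no effect and reference inhibitor for full effect; nearly all actives have a fitted effect of over 55% in size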
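Activity was derived from the fluorescence gain between first and third kinetic reads (60 s intervals, ex 525/em 598 nm) after 50 nM THF-abasic TAMRA/BHQ-2 duplex was added to 0.75 nM APE1 preincubated 15 min with compound.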
GCN5L2 inh = qHTS Assay for Inhibitors of GCN5L2. GCN5L2 HAT assay, ThioGlo1 CoA-SH fluorescence. Potency, µM (top dose mostly 58.9 µM), without a hit: at the top dose activity change, negative = inhibition, hits mostly inhibitors. 0.21% of 390,000 active. AID 504327, 2011; further: potency means the concentration at half of the fitted maximal effect
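Compounds, pin-transferred from DMSO stocks, meet 20nM GCN5L2 for 15 min before the reaction begins with H3(1-25) peptide (75uM) and acetyl-CoA (70uM). Thiol-reactive ThioGlo1 reports CoA release over 20 min at room temperature.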
* = called active by the depositor; i = inactive; ? = inconclusive; / = no result given. Most compounds without a hit are left out; they make up all but 1.5% or so of the library. Unless noted, the call rests on the fitted dose curve; in most records, active means well fitted curve in the direction sought with a large enough effect; inconclusive means small, poorly fitted or top-dose-only effect, or another doubt; inactive means no such curve, though single readings can be large; an effect the other way counts as inactive or inconclusive. Unless noted, on the % scale 0 is the no-effect control and ±100 the full control effect.

SMILES	RECQ1 helicase	BLM helicase inh	PI5P4Ka inh	FEN1 inh	APEX1 inh	GCN5L2 inh
COc1cccc(N2C(=O)NC(=O)/C(=C/c3ccc4c(c3)Cc3ccccc3-4)C2=O)c1	-1%	3%	?	?	1%	-14%
O=c1c2ccccc2nc(/C=C/c2ccc(O)cc2)n1-c1ccc(O)cc1	/	-9%	-24	10%	26%	0%
O=C(O)CCn1cc(C=C2C(=O)NC(=S)NC2=O)c(-c2cc3ccccc3oc2=O)n1	20%	-1%	-71*	?	2%	1%
CCN1/C(=C\C=C\C2=[N+](CC)c3ccccc3C2(C)C)C(C)(C)c2ccccc21	28µM*	7.9µM*	?	45µM*	32µM*	-6%
CCCCCCC(=O)N/N=C/c1c(O)n(CCc2ccccc2)c(=O)[nH]c1=O	23%	-8%	?	1%	4%	-20%
O=C(O)CCn1cc(C=C2C(=O)NC(=S)NC2=O)c(-c2ccccc2)n1	i	5%	-91*	-19%	5%	-4%
O=C(N/N=C/c1c(O)n(Cc2ccccc2)c(=O)[nH]c1=O)c1ccccc1O	-5%	2%	-70*	?	6%	-17%
CC(C)C[C@H](NC(=O)[C@H](Cc1ccccc1)NC(=O)CNC(=O)[C@H](C)NC(=O)[C@@H](N)Cc1ccc(O)cc1)C(=O)O	i	/	/	/	23%	7%
O=C(N/N=C/c1c(O)n(CCc2ccc(F)cc2)c(=O)[nH]c1=O)c1ccccc1	-1%	-1%	-25	13%	0%	-10%
O=C(N/N=C/c1c(O)n(CCc2ccccc2)c(=O)[nH]c1=O)c1ccccc1O	-5%	-6%	-75*	-7%	-1%	?
O=C(N/N=C/c1c(O)n(CCc2ccccc2)c(=O)[nH]c1=O)c1ccncc1	-6%	-5%	-77*	-2%	3%	-4%
COc1ccc(Cn2c(O)c(/C=N/NC(=O)c3ccccc3O)c(=O)[nH]c2=O)cc1	-10%	2%	-11	?	5%	17%
CC1CC(=O)O1 (configuration not stated)	2%	/	/	/	1%	/
O=c1c2ccccc2nc(/C=C/c2ccc(O)cc2)n1-c1cccc(O)c1	-13%	25µM*	5	?	?	?
c1ccc2c(c1)CCCC2	-9%	/	/	/	1%	/
C[C@@H]1O[C@@H](O[C@H]2CC[C@@H](O[C@H]3[C@H](O)C[C@H](c4ccc5c(c4O)C(=O)C4=C(C5=O)[C@@]5(O)C(=O)C[C@](C)(O[C@H]6CC[C@H](O[C@H]7C=CC(=O)[C@H](C)O7)[C@H](C)O6)C[C@@]5(O)C=C4)O[C@@H]3C)O[C@H]2C)C=CC1=O	-12%	-18%	/	/	-7%	-42%
Cc1ccccc1N1C(=O)NC(=O)/C(=C\c2ccc3c(c2)CCCN3Cc2ccccc2)C1=O	3%	-22%	-65*	-36%	-1%	?
CC[C@H](C)/C=C(C)/C=C/C1=CC2=C(Cl)C(=O)[C@](C)(OC(C)=O)C(=O)C2=CO1	/	/	-104*	?	-4%	?
NC(Cc1ccc(Oc2cc(I)c(O)c(I)c2)c(I)c1)C(=O)O (configuration not stated)	/	?	/	/	/	14µM*
C/C(O)=C1\C(=O)[C@@H]2[C@H]3c4c[nH]c5cccc(c45)C[C@H]3C(C)(C)N2C1=O	6%	/	/	/	15%	-4%
O=NN(c1ccccc1)c1ccccc1	-17%	/	/	/	-1%	/
CCBr	-1%	/	/	/	5%	/
